Test results taken from PubChem BioAssay.
A number with no mark means an inactive call. The source made the active and inactive calls. Cut-off read from the data, not from the text of the source, unless noted: active = inhibition above about 33%; inactive = the rest.

How the values were obtained:
[1] = StAR promoter reporter inhibitors, counter-screen for LRH-1 inverse agonist project, cell-based, luminescence, high throughput (AID 651611; in the data active = inhibition above about 28%); settings: StAR promoter luciferase reporter counterscreen, at 3.6 µM, active compounds read high
[2] = molecular target: Nuclear receptor subfamily 5 group A member 2 (Homo sapiens) (UniProt O00482); assay: NR5A2 activity suppression in reporter cells – cell-based, luminescence, confirmation (AID 651613; in the data active = inhibition above about 42%;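 note: HEK293T cells co-transfected with LRH-1 and StAR promoter luciferase reporter; 0% = vehicle wells and 100% = parental cells lacking receptor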); settings: cell-based LRH-1 luciferase reporter, inverse agonism; at 3.6 µM; active compounds read high
Sequence of Nuclear receptor subfamily 5 group A member 2 (Homo sapiens) (O00482 whole entry, looked up): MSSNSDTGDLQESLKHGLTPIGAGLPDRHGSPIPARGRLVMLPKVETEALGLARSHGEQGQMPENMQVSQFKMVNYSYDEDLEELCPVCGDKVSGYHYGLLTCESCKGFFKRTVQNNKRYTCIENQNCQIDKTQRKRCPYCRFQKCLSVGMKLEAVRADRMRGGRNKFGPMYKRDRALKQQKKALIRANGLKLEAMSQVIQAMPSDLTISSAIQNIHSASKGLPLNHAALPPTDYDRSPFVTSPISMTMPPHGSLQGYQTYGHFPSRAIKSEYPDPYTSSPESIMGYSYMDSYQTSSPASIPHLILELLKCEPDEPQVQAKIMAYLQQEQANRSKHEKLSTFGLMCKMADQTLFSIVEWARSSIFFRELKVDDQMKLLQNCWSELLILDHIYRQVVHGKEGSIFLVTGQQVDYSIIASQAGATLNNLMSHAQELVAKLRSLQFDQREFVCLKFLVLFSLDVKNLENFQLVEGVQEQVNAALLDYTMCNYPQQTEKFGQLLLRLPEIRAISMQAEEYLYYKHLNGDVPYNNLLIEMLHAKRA

[3] = molecular target: Steroidogenic factor 1 (Homo sapiens) (UniProt Q13285); assay: inverse agonism at SF1 nuclear receptor – cell-based, luminescence, high throughput, counter-screen for LRH-1 inverse agonist project (AID 651614; in the data active = inhibition above about 44%;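 note: cells cotransfected with StAR promoter reporter and SF1 expression vector; 0% = vehicle on cells with receptor and 100% = vehicle on cells lacking receptor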); settings: cell-based SF1 luciferase reporter, at 3.6 µM, active compounds read high
Sequence of Steroidogenic factor 1 (Homo sapiens) (Q13285 whole entry, looked up, the tested form may be a part): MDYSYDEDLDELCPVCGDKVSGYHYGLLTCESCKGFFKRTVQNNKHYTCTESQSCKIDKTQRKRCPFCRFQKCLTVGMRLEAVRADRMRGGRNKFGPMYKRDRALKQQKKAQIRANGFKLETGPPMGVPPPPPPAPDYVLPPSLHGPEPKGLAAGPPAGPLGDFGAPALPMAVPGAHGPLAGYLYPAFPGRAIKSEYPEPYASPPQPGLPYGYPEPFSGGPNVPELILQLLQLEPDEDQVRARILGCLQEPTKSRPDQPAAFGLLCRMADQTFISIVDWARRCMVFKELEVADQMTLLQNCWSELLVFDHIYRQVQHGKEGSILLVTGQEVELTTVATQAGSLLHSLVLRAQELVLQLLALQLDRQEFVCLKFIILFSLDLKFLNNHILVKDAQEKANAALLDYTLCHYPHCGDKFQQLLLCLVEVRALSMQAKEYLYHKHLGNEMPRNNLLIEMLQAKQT

[4] = compounds suppressing VP16-driven luciferase signal – cell-based, luminescence, high throughput, counter-screen for LRH-1 inverse agonist project (AID 651615); settings: Gal4-VP16 luciferase reporter cells, at 3.6 µM, active compounds read high

Compound | inhibition [1] [%] | inhibition [2] | inhibition [3] | inhibition [4] [%]
O=C(CSc1ncnc2c1cnn2-c1ccccc1)Nc1ccc2c(c1)OCO2 | 11 | 55.6% (active) | 48.5% (active) | -7.58
COCCn1c(SCC(=O)Nc2ccc(C(N)=O)cc2)nc2c([nH]c3ccccc32)c1=O | 24.6 | 64.9% (active) | 61.7% (active) | -64
O=C(c1ccc([N+](=O)[O-])s1)N1CCN(c2ncccn2)CC1 | 1.48 | 30.8% | 41.5% | 4.85
Cc1nn(CC(=O)Nc2ccc(N3CCOCC3)cc2)c(C)c1Cl | -2.18 | 44.3% (active) | 29.8% | -1.64
O=C(N/N=C/c1ccc([N+](=O)[O-])s1)C(O)c1ccccc1 (centres undefined) | 25.9 | 46.7% (active) | 62.2% (active) | -11.9
CN(C)C(=O)Cn1c(SCC(=O)Nc2ccc3c(c2)OCO3)nc2ccccc21 | -0.98 | 22.2% | 28.2% | -0.46
